Assay results published in PubChem BioAssay AID1619 (SRMLSC, 2009).
The campaign covered roughly 220,000 compounds. About 830 (0.38%) were called active.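 How the source made its calls: active means compound inhibiting the enzyme by more than half at any dose during confirmatory dose-response retesting; inconclusive means strong single-dose inhibitors picked by rank but not retested; inactive means the rest.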 Not all results are given here. Entries with a potency or affinity are not part of this list.

biological target: Leucine aminopeptidase (Plasmodium falciparum (isolate 3D7)) (UniProt Q8IL11); experiment: P. falciparum M17LAP inhibitors, primary screen, biochemical, fluorogenic H-Leu-NHMec substrate, 1536-well (AID 1619); details: recombinant M17LAP, H-Leu-NHMec fluorogenic kinetic assay; at 30 µM; hits give high values;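 further: plate controls were full reaction with DMSO carrier for no effect and no enzyme background for full effect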
Sequence (Q8IL11 whole entry, looked up): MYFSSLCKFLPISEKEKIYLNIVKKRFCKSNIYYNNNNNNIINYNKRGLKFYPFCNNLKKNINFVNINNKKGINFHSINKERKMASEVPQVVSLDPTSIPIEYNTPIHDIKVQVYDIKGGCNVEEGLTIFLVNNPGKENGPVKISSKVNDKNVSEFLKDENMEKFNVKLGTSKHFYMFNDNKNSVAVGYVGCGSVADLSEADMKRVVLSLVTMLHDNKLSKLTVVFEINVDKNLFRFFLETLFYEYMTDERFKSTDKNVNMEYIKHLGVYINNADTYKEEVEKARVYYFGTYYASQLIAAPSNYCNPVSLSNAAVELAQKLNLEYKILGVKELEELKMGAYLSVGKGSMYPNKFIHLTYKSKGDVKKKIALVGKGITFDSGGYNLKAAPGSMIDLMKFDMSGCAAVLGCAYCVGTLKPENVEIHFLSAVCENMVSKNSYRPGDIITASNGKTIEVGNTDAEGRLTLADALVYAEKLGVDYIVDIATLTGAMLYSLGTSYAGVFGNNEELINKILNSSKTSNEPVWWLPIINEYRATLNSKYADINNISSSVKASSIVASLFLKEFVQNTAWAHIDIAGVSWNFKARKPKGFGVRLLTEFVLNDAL

inhibition, inactive:
COc1cccc(/C=N/NC(=S)Nc2cccc(C(=O)O)c2)c1O 44.2%
Cc1ccccc1NC(C)C(=O)N/N=C/c1ccccc1OCc1cccc(Br)c1 (stereo not given) -0.47%
CC(Nc1ccc(Br)cc1)C(=O)N/N=C/c1ccccc1OCc1ccccc1 (stereo not given) -9.93%
COc1ccc(NC(C)C(=O)N/N=C/c2ccccc2OCc2cccc(Br)c2)cc1 (stereo not given) 3.79%
O=C(N/N=C/c1cccc(O)c1)c1ccc(COc2cccc3cccnc23)cc1 3.53%
O=C(N/N=C/c1ccncc1)c1ccc(COc2cccc3cccnc23)cc1 8.86%
CC1(C)CC2CC(C)(CN2/C=C2/CCCCC2=O)C1 (stereo not given) 16.8%
CCC1S/C(=N/N=C/c2ccco2)N(c2ccc(F)cc2)C1=O (stereo not given) 5.93%
O=[N+]([O-])c1cccc2ccc(/C=C/c3ccc(C(F)(F)F)cc3)nc12 5.36%
Cc1cc(N=Cc2c(O)n(-c3ccc(C)c(C)c3)c(=O)c3ccccc23)no1 -34.1%
COc1ccc(OCC(=O)OC(C)CN2CCOCC2)cc1 (stereo not given) 4.55%
COc1cccc(CC(=O)n2nc(N)c3cc4ccc(OC)cc4nc32)c1 -8.98%
O=C(CCC(=O)N1CCN(S(=O)(=O)c2ccc(Cl)cc2)CC1)Nc1ccc2ccccc2c1 -4.1%
CCc1ccc(C2NC(=S)NC3=C2C(=O)CC(C)(C)C3)cc1 (stereo not given) -1.26%
CCOC(=O)c1c(C)[nH]c(C(=O)/C(C#N)=C/c2ccc(OC)c(OC)c2)c1C 9.47%
CC(C)NC(=O)COC(=O)c1ccc(S(=O)(=O)N2CCCC2)cc1 -2.13%
CCCS(=O)(=O)N1CCN(S(=O)(=O)c2ccccc2)CC1 -6.24%
O=C(CCC(=O)N(CC(=O)NC1CCCCC1)c1ccc2c(c1)OCCO2)Nc1ccccn1 9.63%
COc1ccc(Nc2nnc(SCC(=O)c3cc4ccccc4o3)s2)cc1 4.36%
O=C(CSc1nnc(Nc2ccccc2F)s1)c1cc2ccccc2o1 32.5%
O=S(=O)(c1ccccc1)N1CCN(c2nc(-c3cccs3)nc3ccccc23)CC1 4.27%
CC(C)CC(NC(=O)c1cccs1)c1nnc(SCc2ccc(Cl)c(Cl)c2)n1C (stereo not given) 4.91%
C/C=C/C(=O)OCC(=O)Nc1ccc(SC(F)F)cc1 -1.79%
Cc1nn(-c2ccccc2)c(N2CCCC2)c1/C=C1\N=C(c2ccccc2)OC1=O 2.36%
O=C(O)C1CCCCC1C(=O)Nc1cccc2ccccc12 (stereo not given) 39.5%
COC(=O)c1ccccc1NC(=O)C1CC=CCC1C(=O)O (stereo not given) 29.7%
O=C(CCC(=O)Nc1ccc(Cl)cc1Cl)NNC(=O)[C@@H]1CCCC[C@@H]1C(=O)O -2.95%
O=C(O)C1CC=CCC1C(=O)Nc1ccccc1C(=O)N1CCN(c2ccc(Cl)cc2)CC1 (stereo not given) 56.6%
O=C(O)C1CCCCC1C(=O)Nc1ccccc1Cl (stereo not given) 43.9%
O=C(O)C1CCCCC1C(=O)Nc1ccc(F)cc1F (stereo not given) 41.3%
Cc1ccc(F)c(NC(=O)C2CCCCC2C(=O)O)c1 (stereo not given) 4.08%
Cc1ccc(Cl)cc1NC(=O)C1CCCCC1C(=O)O (stereo not given) 10.3%
COc1ccc(C(=O)Nc2cccc(-c3nc4ncccc4o3)c2C)cc1OC 2.86%
COc1ccc(Cn2c(CCC(=O)Nc3ccc(C)cc3)nc3cccnc32)cc1 -4.5%
CCOC(=O)C(C(=O)OCC)C1CS(=O)(=O)CC1C(C(=O)OCC)C(=O)OCC (stereo not given) 17%
COc1ccc(CCNC(=O)CC2Nc3ccccc3NC2=O)cc1 (stereo not given) 3.68%
COc1ccccc1NC(=O)NCc1ccco1 4.76%
Cc1cc(=O)[nH]c(SCC(=O)Nc2ccc(Br)cn2)n1 19.5%
O=C(CNC1CC1)Nc1cc(C(F)(F)F)ccc1Cl 1.31%
O=C(NNC(=O)[C@H]1CC=CC[C@H]1C(=O)O)c1ccc(Cl)cc1Cl 0.37%
O=C(O)C1CC=CCC1C(=O)NNc1c(Cl)cc(Cl)cc1Cl (stereo not given) 3.9%
O=C(O)C1=C(C(=O)Nc2cc(C(F)(F)F)ccc2Cl)CCCC1 8.32%
CCOC(=O)c1cnc2c(OC)cccc2c1Nc1ccc2c(c1)OCCO2 2.45%
O=C(Nc1nc2cc3c(cc2s1)OCCO3)c1ccc(N2C(=O)CCC2=O)cc1 0.52%
O=C(O)c1cc2c(cc1Br)OCCCO2 -43.7%
COc1ccc(OC)c(NC(=O)c2cccnc2Sc2ccccc2)c1 -17.3%
CC1CC(C)CN(CCOc2ccc(Br)cc2)C1 (stereo not given) -2.12%
CC(C)(C)C(=O)N1CCC[C@H]1C(O)(c1ccccc1)c1ccccc1 -4.15%
OC(CNCc1ccccn1)c1ccccc1 (stereo not given) -7.85%
COc1cccc(NC2=CC(=O)CC(C)(C)C2)c1 -33.9%
Clc1ccc(Nc2ccc(Cl)nn2)cc1 -4.12%
COC(=O)C1=C(Nc2cc(Cl)cc(Cl)c2)CSC1 5.27%
S=c1[nH]nc(Nc2ccc(Cl)cc2)s1 11.5%
Clc1cc(Cl)cc(Nc2ncnc(-n3cccc3)n2)c1 12.9%
CCc1nc2c(c(=O)c3ccccc3n2C)c(=O)n1C1CCCCCC1 11%
O=C(Nc1ccncc1)c1cccc2ccccc12 7%
Cc1nc(NC(=O)Nc2ccc(Cl)cc2)sc1C 2.28%
N#CC(C#N)=C1C=C2C=C(N3CCCCCC3)CCC2CC1 (stereo not given) 10.6%
N#CC(C#N)=C1C=C2C=C(N3CCCCC3)CCC2CC1 (stereo not given) 0.1%
O=C1c2ccccc2C(=O)c2cc(S(=O)(=O)Nc3ccccc3)ccc21 9.48%
O=C(Nc1ccc(Cl)cc1)OCc1cn(-c2ccccc2)nn1 6.64%
CCSc1nnc(-c2cc(Br)ccc2N=Cc2c(C)[nH]n(-c3ccccc3)c2=O)c(=O)[nH]1 0.47%
Cc1nn(-c2ccccc2)c(C)c1/C=N/O 4.53%
CCOc1ccc(Oc2c(/C=N/NC(N)=O)c(C)nn2-c2ccccc2)cc1 3.82%
C=CCSc1nnc(-c2ccccc2N=Cc2c(C)[nH]n(-c3ccccc3)c2=O)c(=O)[nH]1 56.2%
Cc1ccccc1-c1n[nH]c(=S)n1/N=C/c1c(C)nn(-c2ccccc2)c1C 6.29%
Cc1nn(-c2ccccc2)c(C)c1/C=N/n1c(-c2ccccc2Br)n[nH]c1=S -1.13%
CC(C)[C@H](NC(=O)[C@H](CCCN=C(N)N)NC(=O)NC(Cc1ccccc1)C(=O)O)C(=O)NC(C=O)CCCN=C(N)N (stereo not given in full) 6.32%
O=c1[nH]c(-c2ccc3c(c2)OCO3)nc2c1sc(=S)n2-c1ccccc1 -0.6%
Cc1ccc(CN2C(=O)N/C(=C\c3ccc(-c4ccc(C(=O)O)cc4C)o3)C2=O)cc1 4.73%
Cc1cc(C(=O)O)ccc1-c1ccc(/C=C2\NC(=O)N(Cc3ccc(F)cc3)C2=O)o1 0.19%
Nc1cnc(CNc2ccccc2Cl)cn1 4.54%
CCn1c(N2CCN(S(=O)(=O)c3ccc(F)cc3)CC2)nc2ccccc21 2.95%
CC(=O)Nc1ccc(NC(=O)COC(=O)c2n[nH]c3ccccc23)cc1 2.47%
Nc1nonc1-c1nc2ccccc2n1CC(=O)N/N=C/c1ccc(-c2cccc(C(=O)O)c2)o1 31.4%
Nc1nonc1-c1nc2ccccc2n1CC(=O)N/N=C\c1ccc(-c2ccc(Cl)cc2)o1 3.34%
COc1cccc(C(=O)COC(=O)C(C)N2C(=O)C3C4C=CC(C4)C3C2=O)c1 (stereo not given) 4%
CC1CCc2nc(NCCO)nc(C(F)(F)F)c2C1 (stereo not given) 7.69%
COc1ccccc1CCc1nnc(CCC(=O)N(C)Cc2ccncc2C)o1 -1.17%
Cc1ccc2oc(=S)n(C)c2c1 3.68%
O=C(CSc1nnc(-c2ccc(O)cc2)n1Cc1ccco1)c1ccccc1 5.35%
CCOC(=O)c1c(NC(=S)Nc2ccc(Cl)cc2)sc(C)c1C 12.6%
CCOC(=O)c1c(NC(=S)Nc2ccc(F)cc2)sc2c1CCC2 6.14%
NC(=O)c1c(NC(=S)Nc2ccccc2)sc2c1CCCC2 16.9%
CCOC(=O)c1c(NC(=S)Nc2ccccc2)sc(C)c1C 26.5%
OCCN1CCN(c2nc(-c3ccccc3)nc3c2oc2ccccc23)CC1 7.26%
CNC(=O)N(C1=NCC(C)(C)S1)c1ccc(F)c(Cl)c1 -9.97%
CSc1ccc(/C=N/Nc2ccc(Cl)c(C(=O)O)c2)cc1 12.6%
O/N=C/c1ccc(OCc2ccccc2)c(Br)c1 6.58%
O/N=C/c1ccc(OCc2ccccc2)c(Cl)c1 13.4%
COc1cc(/C=N/Nc2ccc(Cl)cc2)ccc1OC(=O)c1cccs1 4.49%
COc1cc(/C=N/Nc2ccccc2)ccc1OC(=O)c1cccs1 1.12%
O=C(O)c1cc(N/N=C/c2ccncc2)ccc1Cl 18.2%
COc1cc(/C=N/Nc2ccc3ccccc3c2)ccc1OC(=O)c1ccco1 0.98%
COc1cc(/C=N/Nc2cccc(C)c2)ccc1OC(=O)c1ccco1 -4.8%
